Results published in the supplement of paper PMC6555819.

What was measured:
Assay in all cases: PBM binding z-score (relative to random genomic background probes); higher = stronger binding; sequences stand for … in GC…GCGATTGACAGCGTAGAATGAAGG
[1] = system: FXR:RXRa (NR concentration 270 nM, RXRa partner concentration 90 nM)
Procedure, shortened: (§1)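 Ligand-free nuclear receptor dimers were bound for 1 h to custom Agilent 4×180K protein-binding microarrays. Detection used antibodies against each partner (one per run). Binding z-scores rest on regression-normalized fluorescence, with random background probes as the reference.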

[2] = system: LXRa:RXRa (NR concentration 270 nM, RXRa partner concentration 90 nM)
Procedure, shortened: as §1

[3] = system: LXRa homodimer (NR concentration 270 nM)
Procedure, shortened: as §1

[4] = system: LXRb:RXRa (NR concentration 270 nM, RXRa partner concentration 90 nM)
Procedure, shortened: as §1

[5] = system: LXRb homodimer (NR concentration 270 nM)
Procedure, shortened: as §1

[6] = system: PPARa:RXRa (NR concentration 270 nM, RXRa partner concentration 90 nM)
Procedure, shortened: as §1

[7] = system: PPARg:RXRa (NR concentration 180 nM, RXRa partner concentration 90 nM)
Procedure, shortened: as §1

[8] = system: PPARg:RXRa 270nM:90nM, anti-RXR (NR concentration 270 nM, RXRa partner concentration 90 nM)
Procedure, shortened: as §1

[9] = system: PPARg:RXRa 30nM:10nM, anti-RXR (NR concentration 30 nM, RXRa partner concentration 10 nM)
Procedure, shortened: as §1

[10] = system: PPARg:RXRa 90nM:30nM, anti-RXR (NR concentration 90 nM, RXRa partner concentration 30 nM)
Procedure, shortened: as §1

[11] = system: PPARg:RXRa DBDmut IVT, anti-RXR (DBD mutation: RXRa K156A/R161A, NR concentration 270 nM, RXRa partner concentration 90 nM)
Procedure, shortened: as §1

[12] = system: PPARg:RXRa IVT, anti-PPARg (NR concentration 270 nM, RXRa partner concentration 90 nM)
Procedure, shortened: as §1

[13] = system: PPARg DBDmut:RXRa IVT, anti-PPARg (DBD mutation: PPARg1 K132A/R137A, NR concentration 270 nM, RXRa partner concentration 90 nM)
Procedure, shortened: as §1

[14] = system: PPARg DBDmut IVT, anti-PPARg (DBD mutation: PPARg1 K132A/R137A, NR concentration 270 nM)
Procedure, shortened: as §1

[15] = system: PPARg homodimer (NR concentration 180 nM)
Procedure, shortened: as §1

[16] = system: PXR:RXRa (NR concentration 270 nM, RXRa partner concentration 90 nM)
Procedure, shortened: as §1

[17] = system: PXR homodimer (NR concentration 270 nM)
Procedure, shortened: as §1

[18] = system: RARa:RXR (NR concentration 270 nM, RXRa partner concentration 90 nM)
Procedure, shortened: as §1

[19] = system: RARa homodimer (NR concentration 270 nM)
Procedure, shortened: as §1

[20] = system: RARb:RXRa (NR concentration 270 nM, RXRa partner concentration 90 nM)
Procedure, shortened: as §1

| Sequence | PBM binding z-score [1] | PBM binding z-score [2] | PBM binding z-score [3] | PBM binding z-score [4] | PBM binding z-score [5] | PBM binding z-score [6] | PBM binding z-score [7] | PBM binding z-score [8] | PBM binding z-score [9] | PBM binding z-score [10] | PBM binding z-score [11] | PBM binding z-score [12] | PBM binding z-score [13] | PBM binding z-score [14] | PBM binding z-score [15] | PBM binding z-score [16] | PBM binding z-score [17] | PBM binding z-score [18] | PBM binding z-score [19] | PBM binding z-score [20] |
| --- | --- | --- | --- | --- | --- | --- | --- | --- | --- | --- | --- | --- | --- | --- | --- | --- | --- | --- | --- | --- |
| CTTGAAAGGTCGTGCTCAGGTGAGTATACCAAAC | 5.86 | 4.22 | 0.0529 | 4.1 | 0.221 | 5.03 | 2.74 | 3.62 | 0.962 | 2.69 | 0.999 | 2.01 | 1.03 | 0.763 | 1.71 | 3.72 | 0.102 | 4.53 | 0.107 | 3.99 |
| TCTCGAAGGACACGAAAGGTCAGAGCTCGACATC | 2.94 | 3.47 | 2.63 | 3.26 | 0.0129 | 3.58 | 1.59 | 3.13 | 3.42 | 3.16 | 2.34 | 1.64 | 0.0703 | 0.551 | 1.75 | 3.79 | 0.247 | 4.04 | 0.683 | 4.23 |
| CAAACTAGGACAAAGGTCAAAGTCGAGCCAACCA | 6.31 | 6.08 | 4.5 | 5.58 | 2.61 | 7 | 12.1 | 10.6 | 10.9 | 11.9 | 6.48 | 7.54 | 2.91 | 1.8 | 4.89 | 5.62 | 2.1 | 6.43 | 3.25 | 4.8 |
| ACATACAGGTGATGAAGGTAACTCAGGCTATCAT | 0.328 | 0.419 | 0.233 | 0.198 | -0.055 | 0.484 | 1.06 | 0.534 | 0.477 | 0.425 | 1.27 | 1.16 | 1.17 | 0.566 | 0.36 | 0.132 | 0.441 | 0.745 | 0.688 | 0.588 |
| CGTCCAAGGTCGGCAGGTCAGTGAAAGCGACGTG | 1.48 | 0.7 | -0.723 | 0.338 | -1.39 | 1.95 | -0.15 | 0.764 | -0.459 | -0.168 | -0.305 | 0.214 | -0.718 | -1.66 | 0.288 | 1.23 | -0.703 | 1.88 | -0.686 | 3.17 |
| TATCCTAGGTCATTGGGCCAGTATAGTACGCATC | 4.8 | 6.02 | 5.49 | 3.44 | 2.48 | 4.44 | 5.45 | 4.94 | 2.33 | 4.11 | 4.13 | 5.49 | 1.68 | 3.21 | 2.35 | 2.21 | 0.746 | 2.96 | 0.931 | 3.98 |
